PubChem BioAssay AID720709 (National Center for Advancing Translational Sciences (NCATS), 2013)
Hit rate of the full screen: of about 360,000 compounds, about 520 (0.14%) were called active. Not shown: some 3% with an inconclusive outcome. Calls follow the shape of the dose curve; as a rule, active = well fitted inhibition curve with a large enough effect; inconclusive = small, poorly fitted or top-dose-only effect; inactive = no such curve, though single readings can be large or run the other way. Shown is part of a subset that was picked to be rich in actives. Entries that show only a call come without a potency.

target: Rap guanine nucleotide exchange factor 3 (Homo sapiens) (UniProt O95398); test: qHTS for Antagonist of cAMP-regulated guanine nucleotide exchange factor 3 (EPAC1): primary screen; settings: EPAC1 GEF assay, Rap1b-BODIPY-GDP exchange fluorescence; series mostly up to 115 µM; also: nearly all actives have a fitted effect of over 50% in size
From the text: In multi-cellular eukaryotic organisms, the effects of cAMP are transduced by two ubiquitously-expressed intracellular cAMP receptors, the classic protein kinase A/cAMP-dependent protein kinase (PKA/cAPK) and the more recently discovered exchange protein directly activated by cAMP/cAMP-regulated guanine nucleotide exchange factor (EPAC/cAMP-GEF). Both PKA and EPAC are ubiquitously expressed in all tissues, and an increase in intracellular cAMP levels will lead to the activation of both PKA and EPAC. Therefore, careful dissections of the individual role and relative contribution of EPAC and PKA within the overall cAMP signaling in various model systems are critical for further elucidating the mechanism of cAMP signaling. To date no EPAC-specific antagonists and agonist, as well as isoform-specific agonists have been reported, and developing EPAC-specific pharmacological probes to determine the physiological functions that EPAC play in the overall cAMP-mediated signaling remains a major challenge within the research field. Furthermore, identified regulators of EPAC may lead to new mechanism-based therapeutic strategies specifically targeting the EPAC / cAMP-signaling components as EPAC has been implicated to play important roles in major human pathological conditions such as diabetes, heart disease, and cancer. This qHTS will be used to screen the Molecular Libraries Small Molecule Repository (MLSMR) as a concentration-titration series using the NCGC unique quantitative screening (qHTS) platform to find inhibitors for EPAC1. In addition, this assay will also be used as a counterscreen for the EPAC2 qHTS. This fluorescent based assay is developed and validated for EPAC1 that measures exchange using EPAC effector Rap1 complex with BODIPY-GDP, a GDP analog with a tethered fluorophores. Inhibitors are identified by monitoring the change in fluorescence signal as the exchanged free BODIPY-GDP has a reduced fluorescence compared to Rap1-bound BODIPY-GDP. Decrease in signal (inhibition) is the desired outcome for the EPAC1 antagonist while no activity in this assay is desired for the EPAC2 antagonist counterscreen. de Rooij, J., Zwartkruis, F. J., Verheijen, M. H., Cool, R. H., Nijman, S. M., Wittinghofer, A., and Bos, J.L. (1998) Nature 396, 474-477 [2] Kawasaki, H., Springett, G. M., Mochizuki, N., Toki, S., Nakaya, M., Matsuda, M., Housman, D. E., and Graybiel, A. M. (1998) Science 282, 2275-2279 NIH Chemical Genomics Center [NCGC] NIH Molecular Libraries Probe Centers Network [MLPCN] MLPCN Grant: NS066510 Assay Submitter (PI): Xiaodong Cheng, The University of Texas, Medical Branch
Briefly, three uL of reagents (100 nM EPAC1, 250 nM RAP1B-BODIPY-GDP, 50 uM GDP) were dispensed into a 1536-well Greiner black solid-bottom medium binding assay plate. Controls and test compounds (23 nL) were transferred to the plate via a Kalypsys pin tool equipped with a 1536-pin array. The plates were centrifuged at 1,000 rpm for 15 seconds followed by 5 minute incubation at room temperature. The assay plates were read at 5 minute intervals for 30 minutes in the ViewLux plate reader using 480nm excitation and 540nm emission filters. The results were normalized to the […] positive control ATA and DMSO.
Potency is read from the fitted curve at half-maximal effect.

Rap guanine nucleotide exchange factor 3 (Homo sapiens), sequence (O95398 whole entry, looked up): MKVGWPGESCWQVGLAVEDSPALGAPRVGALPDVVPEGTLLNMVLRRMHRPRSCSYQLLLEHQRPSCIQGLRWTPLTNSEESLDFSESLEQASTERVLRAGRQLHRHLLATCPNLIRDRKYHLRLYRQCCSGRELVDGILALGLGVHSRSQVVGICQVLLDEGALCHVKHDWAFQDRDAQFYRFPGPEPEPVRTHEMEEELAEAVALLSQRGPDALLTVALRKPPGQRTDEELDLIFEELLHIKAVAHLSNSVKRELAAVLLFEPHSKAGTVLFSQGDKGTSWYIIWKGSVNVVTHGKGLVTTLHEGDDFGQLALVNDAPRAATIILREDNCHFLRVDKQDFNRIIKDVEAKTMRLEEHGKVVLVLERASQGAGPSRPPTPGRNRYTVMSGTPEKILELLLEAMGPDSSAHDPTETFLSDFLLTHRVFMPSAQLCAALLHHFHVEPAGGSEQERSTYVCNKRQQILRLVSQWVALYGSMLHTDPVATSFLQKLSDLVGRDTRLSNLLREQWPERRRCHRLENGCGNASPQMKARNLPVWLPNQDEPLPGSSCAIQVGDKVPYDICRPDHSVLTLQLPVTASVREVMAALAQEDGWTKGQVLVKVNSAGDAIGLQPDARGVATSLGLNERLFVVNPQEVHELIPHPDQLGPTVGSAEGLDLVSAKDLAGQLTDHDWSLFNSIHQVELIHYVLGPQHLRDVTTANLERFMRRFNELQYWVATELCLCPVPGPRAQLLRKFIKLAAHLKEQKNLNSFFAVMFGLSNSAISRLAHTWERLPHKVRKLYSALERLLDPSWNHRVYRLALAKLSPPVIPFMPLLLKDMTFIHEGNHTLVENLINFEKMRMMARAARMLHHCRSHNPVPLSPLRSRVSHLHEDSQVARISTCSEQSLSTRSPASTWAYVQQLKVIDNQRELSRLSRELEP

Row | Compound | Potency
1 | CN1OC[C@@H]2CN(S(=O)(=O)c3cccc4ccccc34)[C@H](c3ccc(N4CCCCC4)cc3)C[C@@H]21 | inactive
2 | CC(C)(O)C1=C[N+](=O)CC=C1 | inactive
3 | CC(C)C1C(=O)N(Cc2cn(CCC3OCCO3)nn2)CCS(=O)(=O)N1Cc1ccc(-c2ccccc2C(F)(F)F)cc1 (centres undefined) | inactive
4 | COc1ccc(CC(N)c2csc(NC(=O)NC(c3ccccc3)c3ccccc3)n2)cc1 (centres undefined) | inactive
5 | O=C(NC1CCCC1)C1c2ccccc2OCC(=O)N1Cc1ccccc1 (centres undefined) | inactive
6 | CC(C)C[C@@H]1Cc2[nH][nH]c(=O)c2[C@H](CCc2ccccc2)O1 | inactive
7 | CCOC(=O)[C@]12CCCC=C1N(CCC1=CCCCC1)C(=O)[C@H](CC(=O)N1CCOCC1)C2 | inactive
8 | CCc1nnc(NS(=O)(=O)c2ccc(NC(=S)NC(=O)/C=C/c3cccs3)cc2)s1 | 35.5 µM (active)
9 | Cc1ccc(C(=O)Nc2c(-c3ccccc3)[nH][nH]c2=O)cc1 | inactive
10 | COc1ccc(N2c3ccccc3CN(Cc3ccccc3)[C@@H](C)[C@H]2Cc2ccc(-c3ccccc3)cc2)cc1 | inactive
11 | CN(C)S(=O)(=O)c1cccc(C(=O)OCC(=O)N2CCCC2=O)c1 | inactive
12 | Cc1cccc(C)c1-n1nnnc1C1(C)CCC(=O)N1CCOc1ccccc1 (centres undefined) | inactive
13 | CC1Cc2[nH][nH]c(=O)c2C(C2CCCC2)O1 (centres undefined) | inactive
14 | CO[C@@H]1CN(C)C(=O)c2cc(NC(=O)C3CC3)ccc2OC[C@H](C)N(C(=O)CN2CCOCC2)C[C@@H]1C | inactive
15 | CCOC(=O)[C@]12CCCC=C1N(CCC1=CCCCC1)C(=O)[C@H](CC(=O)N1CCSCC1)C2 | inactive
16 | CCOc1ncccc1C(=O)NNC(=O)c1cccc(S(=O)(=O)Nc2ccccc2OC)c1 | inactive
17 | COC(=O)C[C@H]1C=C[C@H](NC(=O)c2ccc(F)cc2)[C@@H](CO)O1 | inactive
18 | CCOC(=O)[C@]12CCC=C1N(Cc1cccc3ccccc13)C(=O)[C@H](CC(=O)NCc1cccc(C(F)(F)F)c1)C2 | inactive
19 | CCCCc1c(-c2ccc(Br)cc2)ncn1CCc1ccccc1OC | inactive
20 | CC1CN(C(=O)c2ccccc2NS(=O)(=O)c2cccc([N+](=O)[O-])c2)CC(C)O1 (centres undefined) | inactive
21 | COc1cc(OC)cc(C2=Cc3ccccc3C(CC(=O)c3ccco3)N2c2ccc(-c3cnc(OC)nc3)cc2)c1 (centres undefined) | inactive
22 | Cc1ccc(S(=O)(=O)N2[C@@H](Cc3ccccc3)CO[C@H]2CC(=O)OCc2ccccc2)cc1 | inactive

Row | Compound | Potency
23 | CCOC(=O)N1C(=O)C[C@](Sc2ccc(C)cc2)(C(=O)OC)[C@H]1c1ccccc1 | inactive
24 | COC(=O)C[C@@H]1C=C[C@@H](NC(=O)c2ccc3c(c2)OCO3)[C@@H](CO)O1 | inactive
25 | Cc1cccc(C)c1NC(=O)C(c1cccc(F)c1)N1CCN(C)CC1 (centres undefined) | inactive
26 | FC(F)(F)c1cccc(-c2nc3ccccc3n2C(c2ccccc2)c2nc3ccccc3[nH]2)c1 (centres undefined) | inactive
27 | Fc1cccc(Cc2c(-c3ccc(Cl)cc3)nc3ccc(Cl)cn23)c1 | inactive
28 | Cc1c(C(=O)OCC(=O)N2CCCC2=O)oc2ccccc12 | 79.4 µM (active)
29 | Cc1ccc(-c2nc3c(C)cc(Br)cn3c2Cc2ccccc2)cc1 | inactive
30 | CC(C)c1cc(Cn2c3ccccc3c(=O)n2C(C)Cn2cc(C3CC3)nn2)on1 (centres undefined) | inactive
31 | COc1ccc(C(=O)Nc2cccc(/C=C(/CCC(=O)O)c3nc4ccccc4s3)c2)cc1 | 35.5 µM (active)
32 | CC(=O)N1Cc2cc(C(=O)NCc3cccc(F)c3)nc(-c3cccc(C4=CCCCC4)c3)c2[C@H]1CCO | inactive
33 | CCOc1ccc(CCN2C(=O)C(=O)N([C@@H](Cc3ccc(O)cc3)CN3CCC[C@H]3CN3C(=O)C(=O)NC[C@@H]3CC(C)C)C[C@@H]2Cc2ccccc2)cc1 | inactive
34 | O=C1Nc2ccccc2NC(c2ccc3c(c2)OCO3)=C1N(Cc1ccc(F)cc1)C(=O)c1ccco1 | inactive
35 | CCC(C(=O)Nc1c(C)cccc1C)n1c(-c2cc(C)cs2)nc2ccccc21 (centres undefined) | inactive
36 | O=C(O)CC/C(=C\c1cc2c(cc1Br)OCO2)c1nc2ccccc2s1 | inactive
37 | CCOc1ccc(CCN2C(=S)N([C@@H](CC(C)C)CN3CCC[C@@H]3CN3C(=S)NC[C@@H]3Cc3ccc(O)cc3)C[C@@H]2Cc2ccc(O)cc2)cc1 | inactive
38 | CCc1nnc(NS(=O)(=O)c2ccc(NC(=S)NC(=O)c3cccs3)cc2)s1 | inactive
39 | COc1ccc([C@H]2CC(=O)C[C@@H](CCn3cc(CC4CCCC4)nn3)O2)cc1 | inactive
40 | CCOC(=O)N1CCN(C(=O)C[C@@H]2C[C@@]3(C(=O)OC)CC(C)(C)CC=C3N(Cc3ccco3)C2=O)CC1 | inactive
41 | CCC(=O)N1Cc2cc(C(=O)NCc3cccc(F)c3)nc(-c3cccc(C4=CCCC4)c3)c2[C@H]1CCO | inactive
42 | CCCCc1c(-c2ccc(Cl)cc2)ncn1CCc1ccccc1OC | inactive
43 | COc1cccc(/C=N/Nc2ccc(S(=O)(=O)Nc3ccccc3C(=O)O)cc2[N+](=O)[O-])c1O | 25.1 µM (active)
44 | Cc1ccc(S(=O)(=O)N[C@H](CO)C(C)C)cc1 | inactive
